# In all, about 69,000 compounds went through this assay and about 8,600 (12%) showed an effect of 50% or more. The list comes from a sample in which strong results are over-represented; it also holds similar structures and randomly drawn compounds.
# Test system: Plasmodium berghei
# Test: Screen against P. berghei liver stage (PbLuc), transformed with Luciferase, at 10uM
# Assay type: functional, HepG2
# Conditions: tested at 10 uM
row,Structure (SMILES),INHIBITION [%]
1,Cn1ncc2c(N3CC(N4CCCCC4)C3)nc(-c3ccncc3)nc21,22.6
2,O=C(CCc1ccccc1F)N1CCC(Nc2cccnn2)CC1,1.78
3,CCOc1ccnc(NCc2nc(C)cc(C(F)(F)F)n2)n1,52.9
4,Cc1nn(C)c(N2CCOCC2)c1CNC1CCc2ccccc21 (stereo not drawn),7.08
5,CCc1ccc(CN2CCOC(Cc3cccc(F)c3)C2)nc1 (stereo not drawn),22
6,CCOCC1CCN(C(=O)C(c2cccc(F)c2)N(C)C)CC1 (stereo not drawn),17.5
7,CN(C1CCN(c2ccccn2)CC1)S(=O)(=O)c1ccc(F)cc1,8.13
8,CO[C@@H]1CCN(Cc2ccc(C)o2)[C@H]1Cc1ccccc1,3.88
9,Cn1nccc1C(=O)Nc1cc(C(F)(F)F)c[nH]c1=O,17.68
10,Cc1cccn2c(CNC(C)CCc3ccc(O)cc3)cnc12 (stereo not drawn),65.8
11,COc1ccc2cc(CN(C)CCc3cn[nH]c3)c(=O)[nH]c2c1,36.5
12,CN(C)C(=O)CO[C@@H]1CC[C@H]2[C@H]1OCCN2c1ncc(F)cn1,64.3
13,Cc1ccc(OCCSC2=NCCN2)cc1,32.5
14,CN1CC(=O)N(c2cnn(C)c2)CC12CCN(Cc1cccs1)C2 (stereo not drawn),7.31
15,CN(C)Cc1nnc2n1CCN(c1cnccn1)CC2,-4.02
16,O=C(NC1CC1)c1cc(C(F)(F)F)cc(C(=O)NC2CC2)n1,5.21
17,CNc1ncc(CN(C)C(=O)c2cccc(-n3cnnc3)c2)cn1,28.5
18,C[C@@H](NCc1cccc(Cl)c1)c1onc(-c2ccc(F)cc2)c1C(=O)O,-3.58
19,COc1ccccc1Cc1cc(O)nc(NC(C)CN(C)C)n1 (stereo not drawn),9.63
20,O=C(c1cccs1)N1CCC2(CC1)CN(c1cncnc1)C(=O)CO2,48.6
21,CCN(C)C[C@@H]1CN(Cc2cccc(Cl)c2)C[C@@H]1CO,43.3
22,CCS(=O)(=O)N1CCc2cc(C(=O)NC)c(NCC(C)C)nc2CC1,-9.02
23,CNc1cc(C)nc(C2CN(Cc3cc[nH]n3)CCO2)c1 (stereo not drawn),67.7
24,O=C(NCCc1ccn(-c2ccccc2)n1)N1CCCC(O)C1 (stereo not drawn),-16
25,c1cnnc(N2CCCC2CNCc2csc(-c3ccco3)n2)c1 (stereo not drawn),31.95

row,Structure (SMILES),INHIBITION [%]
1,CC(C)Cc1nnc2sc(-c3cc(C(C)C)n[nH]3)nn12,46.6
2,Fc1cc(Oc2ccc(C(F)(F)F)cn2)cc(F)c1CN1CCCC1,78.9
3,CCCC(=O)N1CCC2(CC1)CN(Cc1cccc(C)n1)C(=O)CO2,25.3
4,Cc1nc(CC(=O)N2CCCCC2Cn2cccn2)cs1 (stereo not drawn),7.08
5,Cc1nc(CN2CCCc3cc(OC(F)(F)F)ccc32)oc1C,37.9
6,Cc1cccn2c(=O)cc(CN3CCCC3Cn3cncn3)nc12 (stereo not drawn),-30.7
7,COc1ccccc1OCC(=O)N1CCC[C@]2(C[C@@H](OC)CO2)C1,54.7
8,N#Cc1ccc(OC[C@]23COC[C@H]2CN(c2ncccn2)C3)nc1,-7.29
9,Cc1cc(C[C@@H]2COC[C@H]2NCc2ccc(C(F)(F)F)cc2)on1,31.6
10,COc1ncccc1NC(=O)N1CCCC(CNC(=O)OC(C)(C)C)C1 (stereo not drawn),57.7
11,Cc1cccc(C(=O)N2CC[C@H]3C[C@@H](C)O[C@@H]3C2)n1,7.31
12,CN(CC(C)(CO)CO)C(=O)Nc1cc(F)cc(F)c1,18.9
13,Cc1cccc(-n2nnnc2C2(NCc3ccco3)CCCCC2)c1,28.7
14,c1csc(CN2CCOCC3(CCN(C4CCOCC4)C3)C2)c1 (stereo not drawn),11.6
15,CCn1cc2c(n1)C(COC)CN(C(=O)CCOc1ccccc1)C2 (stereo not drawn),-37.9
16,O=C(CCC1CCCO1)N1CCc2nc(-c3cnccn3)nc(O)c2C1 (stereo not drawn),-22.6
17,Cc1cn2c(n1)CCC(NS(=O)(=O)c1cc(C)sc1C)C2 (stereo not drawn),61.5
18,CCN1CCCC1CNCc1cc2cc(C)c(C)cc2[nH]c1=O (stereo not drawn),-29.9
19,COc1ccc(CNc2c(C)nn(C(C)C)c2C)cc1,69.3
20,CN1CC(c2ccccc2)CC2(CCN(C(=O)c3cccnn3)CC2)C1 (stereo not drawn),81.2
21,Cc1nc(C2CCCN(C(=O)c3scnc3C)C2)no1 (stereo not drawn),18.1
22,CCCNC(=O)c1nn(CC)cc1NC(=O)C(C)n1ncc(Cl)c1C (stereo not drawn),8.49
23,CSCC(=O)N1CCc2nc(C)nc(NCc3ccccc3)c2CC1,37.3
24,CCNC(=O)COc1ccccc1N1CCCC(C)C1 (stereo not drawn),36.2
25,CS(=O)(=O)N1CCc2ncc(CNC(=O)C3CCC3)n2CC1,-18.2

row,Structure (SMILES),INHIBITION [%]
1,O=C(Cc1ccccn1)N1CCCC(c2nccn2CC2CCC2)C1 (stereo not drawn),10.7
2,CCCC(=O)N1CCCCC1c1nc(N(C)C)ncc1-c1cc(C)no1 (stereo not drawn),23.1
3,Cc1cc(C)n(-c2ccc(CNCc3ccc(F)cc3F)cn2)n1,37.55
4,CCn1ccc(C(=O)N2CCCC2(C)c2nc(C)cc(N(C)C)n2)n1 (stereo not drawn),-4.51
5,Cc1nccn1-c1ccc(NC(=O)C2CCCN2Cc2ccoc2)cc1 (stereo not drawn),54.4
6,O=C(NCCc1noc(C2CCCO2)n1)c1cn2ccsc2n1 (stereo not drawn),39.9
7,O=C(NCC1CCOCC1)[C@H]1C[C@@H]2CCN(c3nncs3)C[C@@H]2O1,24.3
8,Cc1cnn(CC2CCCN2C(=O)CCc2ccncc2)c1 (stereo not drawn),-14
9,Cc1ccc(C)c(-n2ncc(NC(=O)NC3(C)CCOC3)c2C)c1 (stereo not drawn),33.2
10,COc1c(C2CCCN2Cc2nc(C)c(C)o2)c(C)nn1C (stereo not drawn),11.2
11,O=C(NCc1cc[nH]n1)N1CCN(c2ncccn2)CC1,33.3
12,CC(O)C1CCN(Cc2cnc3c(-c4ccccc4)cnn3c2)CC1 (stereo not drawn),63.6
13,Cc1ccc(C(=O)N2CCN(CCc3ccccc3)CC2)c(=O)[nH]1,-6.45
14,CNC(=O)C1CCN(CC(=O)Nc2cc(C(C)C)no2)CC1,53
15,CC(=O)N1CCOC2(CCCN(Cc3ccc(Cl)c(C(F)(F)F)c3)C2)C1 (stereo not drawn),30.3
16,COC(=O)c1cccc(NS(=O)(=O)c2cnc(NC(C)=O)s2)c1,22.9
17,Cc1nc(N2CCN(C)CC2)ncc1C(=O)N1CCN(C)CC1,23
18,CCn1c(SCC(N)=O)nnc1C(C)NC(=O)c1ccc(Cl)cc1 (stereo not drawn),31.6
19,CCn1c(NCc2ccc(OC)cc2)nc2c(C)nn(C)c2c1=O,13.5
20,CCc1csc(C2CCCN(C(=O)COc3cc(C)on3)C2)n1 (stereo not drawn),46.2
21,c1cc(-c2cn[nH]c2)ccc1CN1CCCCC1,10.6
22,CC(C)[C@@H]1CN(Cc2c[nH]nc2-c2ccc(F)cc2)C[C@H]1NS(C)(=O)=O,-5.22
23,CN1CCCN(C(=O)c2cc(CN(C)CCc3ccccc3)on2)CC1,53.3
24,CN1CC(=O)N(c2cccc(F)c2)CC12CCN(S(C)(=O)=O)C2 (stereo not drawn),-5.12
25,COc1c(C2CCCN2Cc2cn3ccsc3n2)c(C)nn1C (stereo not drawn),65.6

row,Structure (SMILES),INHIBITION [%]
1,COc1cccc2ccc(N3CCC(O)(c4ccc(C)cn4)CC3)nc12,-44.2
2,Cc1cc(NC(=O)CN2CCn3c(nnc3C(C)C)C2)on1,-0.219
3,O=S1(=O)NC2(CCCN(Cc3ccc(F)cc3)C2)COc2ccccc21 (stereo not drawn),0.207
4,O=C(COc1ccc(-n2cccn2)nn1)NC1CCCCC1,-10.6
5,O=C(NCc1csc2ccc(Cl)cc12)c1cc2n(n1)CCNC2,44.4
6,COCC(=O)N1CCC2(CC1)CN(c1cncnc1)C(=O)CO2,24.1
7,CNC(=O)CN1C(=O)CCC12CCCN(Cc1cccc(F)c1)C2 (stereo not drawn),32.1
8,CCS(=O)(=O)N1C[C@@H]2CN(Cc3ccco3)CCO[C@@H]2C1,-39.2
9,Nc1cccnc1N1CCC(C(F)(F)F)CC1,-22.5
10,CSCc1cc(C(=O)NC2(C#N)CC2)ccc1F,32.3
11,Fc1cnc(N2CCN3C[C@H](Oc4cncnc4)C[C@H]3C2)nc1,56.4
12,CCC[C@H]1CN(S(=O)(=O)c2cc(C)ccc2C)C[C@@H]1N,57.2
13,OCCn1nccc1C1CCN(CCOc2ccc(Cl)cc2)CC1,38.8
14,Cc1ccc(CN(C)C(=O)CN2CCCC2Cn2cncn2)cc1 (stereo not drawn),42.4
15,c1cnc(N2CCC3(CCN(Cc4ccncc4)CC3)CC2)nc1,21.6
16,CNc1ncc(CN(C)Cc2cc3n(n2)CCNC3)cn1,-99.3
17,Oc1nc(C2CC2)nc2c1nnn2C1CCN(Cc2ccoc2)CC1,12.25
18,O=C(CN1CCOC(CNc2cccnn2)C1)NCc1ccccn1 (stereo not drawn),23.5
19,N[C@H]1CCCN(S(=O)(=O)c2ccc(C(=O)NCC(F)F)cc2)C1,66.1
20,CC(NC(=O)NCCCN(C)S(C)(=O)=O)c1ccc(F)cc1 (stereo not drawn),58.5
21,CC(C)N1CCO[C@H]2CN(C(=O)Cc3ccsc3)C[C@H]21,7.24
22,Cn1cnnc1S(=O)(=O)C1CCN(S(=O)(=O)c2ccc(F)c(Cl)c2)CC1,81.9
23,Cc1csc(CN2C[C@H](NC(=O)C3CCOCC3)[C@@H](C(C)C)C2)n1,42.5

# Reference: ChEMBL document CHEMBL4513216, “Probing the Open Global Health Chemical Diversity Library for Multistage-Active Starting Points for Next-Generation Antimalarials” (ACS Infect Dis, 2020)
